Experimental data: PubChem BioAssay (Tox21)
Where “and” joins values, the source holds several entries; their conditions need not be identical. Equal entries are not always repeated. Records with an inconclusive call do not appear. Calls of active or inactive are those of the source. Unless noted, calls follow the shape of the dose curve; as a rule, active = well fitted curve in the direction sought with a large enough effect in the repeat runs; inconclusive = weak or mixed curves; inactive = no such curve, though single readings can be large; an effect the other way counts as inactive or inconclusive.

Tests used:
[1] = qHTS assay to identify small molecule agonists of the estrogen receptor alpha (ER-alpha) signaling pathway in the presence of an antagonist - cell viability counter screen (AID 1259386);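 also: series mostly up to about 92 µM; cells exposed to compounds for 22 h at 37 °C before the viability read; nearly all actives have a fitted effect of over 30% in size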
How it was run: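 In this counter screen, compound effects on VM7Luc4E2 viability were tested in the presence of the antagonist ICI-182,780 at 10.0nM final. Compounds were dosed at 15 concentrations, exposure lasted 22hr, and the CellTiter-Fluor signal was read.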

[2] = qHTS assay to identify small molecule antagonists of the progesterone receptor (PR) signaling pathway - cell viability counter screen (AID 1346798); also: series mostly up to about 92 µM; nearly all actives have a fitted effect of over 50% in size
How it was run: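 Luminescence readout (CellTiter-Glo, 30 min, RT) of viability in PR-UAS-bla HEK293T cells exposed to compound and R5020 agonist for 16 hr at 37C, 5% CO2; run in the same wells as the beta-lactamase reporter read.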

[3] = qHTS assay to identify small molecule antagonists of the TGF-beta/Smad signaling pathway - cell viability counter screen (AID 1346824); also: nearly all actives have a fitted effect of over 50% in size
How it was run: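 Cytotoxicity counter-screen run in the same wells as the beta-lactamase Smad reporter read: CellTiter-Glo luminescence after 30 min at room temperature. HEK 293T SBE-bla cells had 5 hr compound exposure at 37 C with TGF-beta1 (0.25 ng/mL stock).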

[4] = qHTS assay to identify small molecule agonists of the TGF-beta/Smad signaling pathway - cell viability counter screen (AID 1346829); also: top concentration of the series differs between compounds; nearly all actives have a fitted effect of over 45% in size
How it was run: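 Cytotoxicity counter screen: CellTiter-Glo luminescence (30 min, room temperature) measured in the SBE-bla HEK 293T reporter wells after 5 hr compound treatment at 37 C and the 2 hr substrate step.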

[5] = target: Thyrotropin-releasing hormone receptor (Homo sapiens) (UniProt P34981); assay: qHTS assay to identify small molecule antagonists of the thyrotropin-releasing hormone receptor (TRHR) signaling pathway (AID 1346877; active = well fitted inhibition curve with a large enough effect in the repeat runs, not every such curve was filed as active; also: series mostly up to about 51 µM)
Sequence of Thyrotropin-releasing hormone receptor (Homo sapiens) (P34981 whole entry, looked up): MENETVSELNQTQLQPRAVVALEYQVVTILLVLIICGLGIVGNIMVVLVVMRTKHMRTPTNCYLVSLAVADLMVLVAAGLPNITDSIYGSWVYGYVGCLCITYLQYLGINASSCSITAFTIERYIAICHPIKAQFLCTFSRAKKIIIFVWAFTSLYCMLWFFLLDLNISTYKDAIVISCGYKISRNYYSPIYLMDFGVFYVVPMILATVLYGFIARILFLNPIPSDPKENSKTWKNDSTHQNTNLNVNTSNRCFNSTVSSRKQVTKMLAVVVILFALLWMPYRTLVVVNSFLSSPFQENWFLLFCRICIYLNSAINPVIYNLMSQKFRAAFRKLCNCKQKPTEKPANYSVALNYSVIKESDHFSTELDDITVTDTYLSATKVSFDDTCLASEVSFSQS
How it was run: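 Kinetic fluorescence (3 min, 1 s resolution) following stimulation with TRH at 1 nM final; HEK293 cells bearing human TRHR; 5 min compound preincubation at RT; concentration-response over 15 points, triplicates.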

[6] = Human pregnane X receptor (PXR) small molecule agonists, qHTS cell viability counter screen (AID 1346977); also: nearly all actives have a fitted effect of over 50% in size
How it was run: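 Fluorescence read-out (CellTiter-Fluor) of viability in PXR-Luc HepG2 cells, multiplexed with the luciferase agonist read. Compounds in DMSO added after 5hr plating; 24hr total exposure at 37C, 5% CO2.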

[7] = Caspase-3/7 induction in HepG2 cells by small molecules, qHTS assay (AID 1346978); also: nearly all actives have a fitted effect of over 15% in size
How it was run: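 Caspase-3/7 induction was measured by Caspase-Glo 3/7 luminescence (30 min, room temperature) after a 17 hr compound exposure of wild-type HepG2 cells seeded at 2,000 per well and pre-incubated 5 hr.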

[8] = Caspase-3/7 induction in CHO-K1 cells by small molecules, qHTS cell viability counter screen (AID 1346979); also: nearly all actives have a fitted effect of over 35% in size; also: potency is read from the fitted curve at half-maximal effect
How it was run: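 CHO-K1 wt, 1,500 cells/well; 5hr pre-incubation 37C/5% CO2; compound pin transfer (DMSO); 16hr exposure; CellTiter-Fluor added, 1hr, fluorescence read.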

[9] = Caspase-3/7 induction in CHO-K1 cells by small molecules, qHTS assay (AID 1346980); also: nearly all actives have a fitted effect of over 15% in size
How it was run: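 Luminescent Caspase-Glo 3/7 read (30min, room temperature) quantified apoptosis induction. Cells were wild-type CHO-K1, treated with compound for 17hr at 37 C and 5% CO2.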

[10] = Caspase-3/7 induction in HepG2 cells by small molecules, qHTS cell viability counter screen (AID 1346981); also: series mostly up to about 92 µM; nearly all actives have a fitted effect of over 30% in size
How it was run: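 In this quantitative HTS counter screen, compounds delivered in DMSO were left on unmodified HepG2 cells for 16 hr at 37 C. Viability was then determined fluorometrically with CellTiter-Fluor, in parallel with caspase-3/7 induction in the same wells.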

[11] = target: Acetylcholinesterase (Homo sapiens) (UniProt P22303); assay: Acetylcholinesterase (AChE) small molecule antagonists: colormetric cell-based qHTS assay (AID 1347395; calls by dose curve; also: nearly all actives have a fitted effect of over 30% in size)
Sequence of Acetylcholinesterase (Homo sapiens) (P22303 whole entry, looked up): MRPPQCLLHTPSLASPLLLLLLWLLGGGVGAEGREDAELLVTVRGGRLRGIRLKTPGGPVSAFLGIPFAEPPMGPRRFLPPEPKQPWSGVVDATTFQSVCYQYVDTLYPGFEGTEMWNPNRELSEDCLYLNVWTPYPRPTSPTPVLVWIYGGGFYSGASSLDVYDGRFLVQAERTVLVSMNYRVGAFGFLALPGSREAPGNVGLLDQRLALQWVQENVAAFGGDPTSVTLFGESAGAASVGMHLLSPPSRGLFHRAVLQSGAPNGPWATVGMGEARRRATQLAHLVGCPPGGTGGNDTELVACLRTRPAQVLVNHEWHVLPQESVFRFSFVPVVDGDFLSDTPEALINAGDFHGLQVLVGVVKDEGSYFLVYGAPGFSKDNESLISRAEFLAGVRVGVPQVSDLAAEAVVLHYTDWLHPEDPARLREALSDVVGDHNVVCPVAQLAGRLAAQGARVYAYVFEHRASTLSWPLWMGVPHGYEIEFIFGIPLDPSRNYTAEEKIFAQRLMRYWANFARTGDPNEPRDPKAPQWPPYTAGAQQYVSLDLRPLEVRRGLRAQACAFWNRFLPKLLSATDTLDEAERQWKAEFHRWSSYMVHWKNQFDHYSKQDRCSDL
How it was run: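 SH-SY5Y cells; cpd 30 min 37 C; + DTNB/acetylthiocholine, 90 min 37 C; colorimetric thiocholine read; qHTS.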

[12] = target: Progesterone receptor (Homo sapiens) (UniProt P06401); assay: qHTS assay to identify small molecule agonists of the progesterone receptor (PR) signaling pathway (AID 1346784; calls by dose curve; also: nearly all actives have a fitted effect of over 30% in size)
Sequence of Progesterone receptor (Homo sapiens) (P06401 whole entry, looked up): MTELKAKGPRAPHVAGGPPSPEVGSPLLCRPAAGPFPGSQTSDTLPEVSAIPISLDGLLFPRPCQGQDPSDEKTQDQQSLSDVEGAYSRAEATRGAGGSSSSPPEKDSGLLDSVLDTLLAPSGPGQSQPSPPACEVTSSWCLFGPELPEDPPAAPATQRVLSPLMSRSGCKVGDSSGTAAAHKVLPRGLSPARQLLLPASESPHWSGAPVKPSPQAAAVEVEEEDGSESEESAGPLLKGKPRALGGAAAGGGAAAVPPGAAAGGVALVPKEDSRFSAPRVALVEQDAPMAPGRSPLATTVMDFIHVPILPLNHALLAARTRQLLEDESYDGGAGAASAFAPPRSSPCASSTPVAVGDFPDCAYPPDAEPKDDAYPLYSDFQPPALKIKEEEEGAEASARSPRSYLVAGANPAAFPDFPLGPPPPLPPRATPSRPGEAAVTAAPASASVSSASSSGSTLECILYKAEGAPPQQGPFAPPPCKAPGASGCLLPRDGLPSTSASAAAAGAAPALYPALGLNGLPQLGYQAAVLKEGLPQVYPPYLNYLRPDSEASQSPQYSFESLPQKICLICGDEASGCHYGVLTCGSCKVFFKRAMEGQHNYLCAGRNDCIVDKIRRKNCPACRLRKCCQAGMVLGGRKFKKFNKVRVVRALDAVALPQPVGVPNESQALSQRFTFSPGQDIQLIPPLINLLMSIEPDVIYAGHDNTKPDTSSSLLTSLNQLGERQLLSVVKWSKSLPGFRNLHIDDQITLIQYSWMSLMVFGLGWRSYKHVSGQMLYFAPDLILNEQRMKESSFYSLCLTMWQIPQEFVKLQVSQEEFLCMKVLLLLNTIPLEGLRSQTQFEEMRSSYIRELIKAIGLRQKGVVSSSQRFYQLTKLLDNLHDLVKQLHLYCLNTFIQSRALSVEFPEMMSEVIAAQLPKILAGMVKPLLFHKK
How it was run: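 HEK 293T PR-UAS-bla reporter cells, 2% charcoal-stripped FBS; 6 hr settle at 37C/5% CO2, compound (DMSO) 16 hr, LiveBLAzer B/G FRET substrate 2 hr RT, fluorescence intensity read.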

[13] = target: Progesterone receptor (Homo sapiens) (UniProt P06401); assay: qHTS assay to identify small molecule antagonists of the progesterone receptor (PR) signaling pathway (AID 1346795; active = well fitted inhibition curve with a large enough effect in the signal ratio in the repeat runs, not every such curve was filed as active; the % refers to the signal ratio)
How it was run: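 Beta-lactamase reporter, HEK293T PR-UAS-bla line; 2% charcoal-stripped FBS; 6 hr pre-incubation, 37C/5% CO2. Compound + R5020 1 nM final, 16 hr. LiveBLAzer B/G FRET substrate, 2 hr RT; fluorescence intensity read.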

[14] = qHTS assay to identify small molecule agonists of the progesterone receptor (PR) signaling pathway - cell viability counter screen (AID 1346799; calls by dose curve; also: nearly all actives have a fitted effect of over 45% in size)
How it was run: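 HEK293T PR-UAS-bla, 3,000 cells/well, 2% charcoal-stripped FBS; 6 h settle, compound 16 h at 37C/5% CO2; LiveBLAzer 2 h RT, then CellTiter-Glo 30 min RT, luminescence read.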

[15] = qHTS assay to identify small molecule agonists of the TGF-beta/Smad signaling pathway (AID 1346859; active = well fitted activation curve with a large enough effect in the signal ratio in the repeat runs, not every such curve was filed as active; the % refers to the signal ratio; also: series mostly up to about 77 µM)
How it was run: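 Read-out: fluorescence at 460 and 530 nm (405 nm excitation) after a 2 hr room-temperature incubation with beta-lactamase FRET substrate. SBE-bla HEK 293T cells had been treated with test compounds for 5 hr at 37 C.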

[16] = target: Thyrotropin-releasing hormone receptor (Homo sapiens) (UniProt P34981); assay: qHTS assay to identify small molecule agonists of the thyrotropin-releasing hormone receptor (TRHR) signaling pathway (AID 1346891; calls by dose curve;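 also: HEK293 cells expressing TRHR with calcium dye readout; series mostly up to about 58 µM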)
How it was run: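 HEK293/TRHR cells, 1500 per well, 18 h 37 °C; Ca dye 2 h 37 °C; pin-tool compound addition (agonist mode); kinetic fluorescence 3 min, 1 s reads; 15 concentrations, triplicate.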

[17] = target: Nuclear receptor subfamily 1 group I member 2 (Homo sapiens) (UniProt O75469); assay: Human pregnane X receptor (PXR) small molecule agonists, qHTS assay (AID 1346982); also: nearly all actives have a fitted effect of over 35% in size; also: potency is read from the fitted curve at half-maximal effect
Sequence of Nuclear receptor subfamily 1 group I member 2 (Homo sapiens) (O75469 whole entry, looked up): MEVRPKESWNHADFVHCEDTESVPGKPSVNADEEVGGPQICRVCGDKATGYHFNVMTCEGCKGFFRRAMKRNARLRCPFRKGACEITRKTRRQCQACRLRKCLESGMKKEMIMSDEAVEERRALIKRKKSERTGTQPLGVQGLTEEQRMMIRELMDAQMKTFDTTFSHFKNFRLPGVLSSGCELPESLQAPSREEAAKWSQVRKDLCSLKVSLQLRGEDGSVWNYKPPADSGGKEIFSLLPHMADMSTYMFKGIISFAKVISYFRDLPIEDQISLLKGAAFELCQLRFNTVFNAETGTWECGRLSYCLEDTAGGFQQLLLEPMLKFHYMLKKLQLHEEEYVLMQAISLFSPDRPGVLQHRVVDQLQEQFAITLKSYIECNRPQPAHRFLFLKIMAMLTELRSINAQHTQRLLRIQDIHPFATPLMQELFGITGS
How it was run: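 Reporter HepG2 cells expressing PXR-Luc are cultured in charcoal-stripped FBS (5%), treated with compounds for 24 hr at 37 C, and assayed by ONE-Glo luminescence after 30 min at room temperature.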

[18] = target: Nuclear receptor subfamily 1 group I member 2 (Rattus norvegicus) (UniProt Q9R1A7); assay: Rat pregnane X receptor (rPXR) activation by small molecules, qHTS assay (AID 1346983); conditions: rPXR luciferase reporter cells, One-Glo luminescence, 24 h; active compounds read high; also: nearly all actives have a fitted effect of over 20% in size
Sequence of Nuclear receptor subfamily 1 group I member 2 (Rattus norvegicus) (Q9R1A7 whole entry, looked up): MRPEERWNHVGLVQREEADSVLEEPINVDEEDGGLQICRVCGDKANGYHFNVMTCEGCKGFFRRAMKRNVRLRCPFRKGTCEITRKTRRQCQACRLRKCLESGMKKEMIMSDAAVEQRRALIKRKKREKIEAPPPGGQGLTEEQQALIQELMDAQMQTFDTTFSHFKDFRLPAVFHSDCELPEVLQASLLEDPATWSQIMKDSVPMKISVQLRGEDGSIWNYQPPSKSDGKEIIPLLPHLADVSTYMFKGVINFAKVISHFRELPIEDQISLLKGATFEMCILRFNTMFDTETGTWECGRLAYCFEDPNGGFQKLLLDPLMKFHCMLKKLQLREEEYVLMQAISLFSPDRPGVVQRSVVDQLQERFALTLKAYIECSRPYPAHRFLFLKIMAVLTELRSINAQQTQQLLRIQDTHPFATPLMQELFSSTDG
How it was run: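 Luminescent readout (One-Glo luciferase, 30 min room temperature) followed 24 hr compound treatment at 37 C of rPXR cells plated 2,000 per well and preincubated 5hr; qHTS format with compounds delivered in DMSO.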

[19] = target: Nuclear receptor subfamily 1 group I member 2 (Homo sapiens) (UniProt O75469); assay: CYP3A4 induction through human pregnane X receptor (PXR) by small molecules, qHTS assay (AID 1346984); also: nearly all actives have a fitted effect of over 40% in size
How it was run: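 Induction measured in HepG2-based DPX-2 cells co-expressing human PXR and a CYP3A4 promoter-driven luciferase. After a 24-hour compound exposure, cells received CYP3A4 luciferin substrate at 3uM final for 3 hours, and light output was then recorded.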

[20] = target: Nuclear receptor subfamily 1 group I member 2 (Homo sapiens) (UniProt O75469); assay: Human pregnane X receptor (PXR) activation by small molecules, qHTS assay (AID 1346985); also: nearly all actives have a fitted effect of over 40% in size
How it was run: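 DPX-2 cells (HepG2 co-transfected with a PXR response element and a CYP3A4-promoter luciferase construct) were seeded at 2,000 per well, rested 5 hr at 37C, then exposed to DMSO-dissolved compounds for 24 hr. Activation was read as luciferase luminescence.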
% is scaled to controls: 0 for no effect and ±100 for the full control effect.

CCN[C@@H](C)Cc1cccc(C(F)(F)F)c1
inactive: Potency [1] | Potency [2] | outcome [3] | Potency [4] | Potency [5] | Potency [6] | outcome [7] | Potency [8] | outcome [9] | Potency [10] | Potency [11]

Cc1ccc(-c2nc3ccc(C)cn3c2CC(=O)N(C)C)cc1
inactive: Potency [12] | Potency [13] | Potency [2] | Potency [14] | outcome [3] | Potency [4] | outcome [15] | Potency [5] | outcome [16] | Potency [6] | outcome [7] | Potency [8] | max activation [18] 1.42% | Potency [19] | Potency [20] | Potency [11]
active: Potency [17] 23.7 µM

ClCC1CO1 (stereo unspecified)
inactive: Potency [1] | Potency [14] | outcome [3] | Potency [4] | outcome [15] | Potency [5] | outcome [16] | Potency [6] | outcome [7] | Potency [8] | outcome [9] | Potency [10] | Potency [17] | max activation [18] -3.74% | Potency [19] | Potency [20] | Potency [11]

Brc1c(Br)c(Br)c(Br)c(Br)c1Br
inactive: activity change, negative = cytotoxicity [1] 2.08% [at 8.39 µM] | activity change, negative = cytotoxicity [14] 33% [at 8.39 µM] | viability change, negative = cytotoxic [3] -1.01% [at 6.97 µM] | activity change, negative = cytotoxicity [4] -6.42% [at 6.97 µM] | activation [15] 3.82% [at 6.97 µM] | activity change, negative = cytotoxicity [6] 1.06% [at 8.39 µM] | caspase activation [7] 0.467% [at 8.39 µM] | activity change, negative = cytotoxicity [8] 1.28% [at 8.39 µM] | caspase-3/7 activation [9] -0.0086% [at 8.39 µM] | activity change, negative = cytotoxicity [10] 7.69% [at 8.39 µM] | activation [17] 1.3% [at 8.39 µM] | activity, negative = inhibition [11] -5.69% [at 10.5 µM]

CC(C)[C@]12CC(=O)[C@H](C)[C@H]1C2
inactive: Potency [1] | Potency [12] | Potency [14] | outcome [3] | Potency [4] | Potency [6] | outcome [7] | Potency [8] | outcome [9] | Potency [10] | Potency [17] | Potency [11]

CCN[C@H](C)Cc1cccc(C(F)(F)F)c1
inactive: Potency [12] | Potency [13] | outcome [3] | Potency [4] | outcome [15] | Potency [5] | outcome [16] | Potency [6] | outcome [7] | Potency [8] | outcome [9] | Potency [10] | Potency [17] | Potency [11]

N=C(N)[Se]
inactive: Potency [12] | Potency [13] | Potency [14] | outcome [3] | Potency [4] | outcome [15] | Potency [6] | outcome [7] | Potency [8] | outcome [9] | Potency [10] | Potency [17] | Potency [11]

CC(C)(C)c1cc(O)ccc1O
active: Potency [8] 43.3 µM and 61.1 µM
inactive: Potency [1] | Potency [12] | outcome [3] | Potency [4] | outcome [15] | Potency [5] | outcome [16] | Potency [6] | outcome [7] | outcome [9] | Potency [10] | max activation [18] -1.85%

CC(C)(N)Cc1ccc(Cl)cc1
inactive: Potency [1] | Potency [13] | outcome [3] | Potency [4] | outcome [15] | Potency [6] | outcome [7] | Potency [8] | outcome [9] | Potency [10] | Potency [17] | max activation [18] -1.44% | Potency [19] | Potency [20] | Potency [11]

C=C1C[C@@H]2[C@H](CC[C@]3(C)C(=O)CC[C@@H]23)[C@@]2(C)C=CC(=O)C=C12
inactive: Potency [12] | Potency [2] | outcome [3] | Potency [4] | Potency [5] | outcome [16] | Potency [6] | outcome [7] | outcome [9] | Potency [19] | Potency [11]
active: Potency [17] 26.6 µM
